About 79,000 compounds went through this panel and 15% of them were active in at least one assay; those are over-represented in the sample as a whole. Active and inactive are the calls of the source. Cut-off read from the data, not from the text of the source: active = growth inhibition above about 70%; inactive = the rest.
Assays:
[1] = NCI Yeast Anticancer Drug Screen. Data for the rad50EPP+ strain (AID 151);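 note: 0% = growth of vehicle-treated control cultures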; settings: S. cerevisiae rad50 mutant strain, stronger effect = higher value
How it was run: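 Growth inhibition read against vehicle controls in rad50EPP+ yeast, a strain altered in DNA damage repair, after compound exposure.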

[2] = NCI Yeast Anticancer Drug Screen. Data for the mgt1 strain (AID 153); settings: S. cerevisiae mgt1 mutant growth inhibition, stronger effect = higher value
How it was run: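 mgt1 yeast grown with test compound; read-out is growth inhibition versus vehicle-treated cultures.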

[3] = NCI Yeast Anticancer Drug Screen. Data for the rad50 strain (AID 155);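 note: 0% = growth of vehicle-only cultures of the same strain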; settings: S. cerevisiae rad50 strain growth inhibition, stronger effect = higher value
How it was run: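 Genetically altered yeast (DNA repair pathway); compound treatment; growth inhibition vs vehicle ctrl.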

[4] = NCI Yeast Anticancer Drug Screen. Data for the mec2-1 strain (AID 157); settings: S. cerevisiae mec2-1 strain, stronger effect = higher value
How it was run: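 Yeast mec2-1 mutant treated with compound. Readout: growth inhibition vs vehicle controls.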

[5] = NCI Yeast Anticancer Drug Screen. Data for the rad14 strain (AID 159);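 note: 0% = growth of vehicle-treated control cultures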; settings: S. cerevisiae rad14 strain growth inhibition, stronger effect = higher value
How it was run: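 Test compounds were applied to a repair-deficient yeast strain. Its growth was then compared with that of cultures given vehicle alone, and inhibition was expressed relative to those controls.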

[6] = NCI Yeast Anticancer Drug Screen. Data for the sgs1 mgt1 strain (AID 161);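 note: 0% = growth of cultures given vehicle only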; settings: S. cerevisiae sgs1 mgt1 strain, stronger effect = higher value
How it was run: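 Inhibition of yeast growth, normalised to vehicle-treated controls, is reported for a strain bearing genetic alterations in DNA damage repair.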

[7] = NCI Yeast Anticancer Drug Screen. Data for the CLN2oe strain (AID 163);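 note: 0% = growth of vehicle-only control cultures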; settings: S. cerevisiae CLN2oe strain, stronger effect = higher value
How it was run: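 Read-out: yeast growth inhibition, expressed relative to vehicle-only controls. The strain bears an engineered cell-cycle alteration.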

[8] = NCI Yeast Anticancer Drug Screen. Data for the cln2 rad14 strain (AID 165);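 note: 0% = growth equal to vehicle treated cultures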; settings: S. cerevisiae cln2 rad14 strain, stronger effect = higher value
How it was run: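 cln2 rad14 yeast strain; compound exposure; growth inhibition read vs vehicle controls.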

[9] = NCI Yeast Anticancer Drug Screen. Data for the bub3 strain (AID 167); settings: S. cerevisiae bub3 mutant strain, stronger effect = higher value
How it was run: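 Yeast carrying a defined mutation is treated with each compound, and growth is compared with that of vehicle-exposed cells to give inhibition.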

[10] = NCI Yeast Anticancer Drug Screen. Data for the wt2 strain (AID 169);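 note: 0% = growth of vehicle-treated yeast cultures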; settings: S. cerevisiae wt2 strain growth inhibition, stronger effect = higher value
How it was run: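 Read-out: growth inhibition versus vehicle-treated control cultures after compound exposure of the yeast strain.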

[11] = NCI Yeast Anticancer Drug Screen. Data for the mlh1 strain (AID 171);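 note: 0% = growth of vehicle-treated control cultures of the same strain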; settings: S. cerevisiae mlh1 strain growth inhibition, stronger effect = higher value
How it was run: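 Read-out: growth inhibition versus vehicle controls. Strain: engineered yeast with a defined DNA repair or cell cycle defect, compound-treated.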

[12] = NCI Yeast Anticancer Drug Screen. Data for the sgs1 strain (AID 173);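 note: 0% = growth of vehicle-only control cultures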; settings: S. cerevisiae sgs1 mutant, stronger effect = higher value
How it was run: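 Read-out: yeast growth inhibition relative to vehicle controls, following compound exposure of a strain with a defined DNA repair/cell cycle alteration.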

[13] = NCI Yeast Anticancer Drug Screen. Data for the mlh1 rad18 strain (AID 175); settings: S. cerevisiae mlh1 rad18 strain growth inhibition, stronger effect = higher value
How it was run: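 Yeast w/ defined DNA-repair lesions; compound exposure; growth vs vehicle controls → % inhibition.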

[14] = NCI Yeast Anticancer Drug Screen. Data for the rad18 strain (AID 177); settings: S. cerevisiae rad18 mutant growth inhibition, stronger effect = higher value
How it was run: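 Readout: growth inhibition vs vehicle controls. Cells: genetically altered yeast strain, DNA repair defect.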

[15] = at 5.0 µM (retest, dose inferred, filed as 0.5)
[16] = at 50.0 µM (retest, dose inferred, filed as 5.0)

Measured: growth inhibition

CCCCOc1ccc(Nc2c3ccccc3nc3ccccc23)cc1
active: [1]; at 3.7 µM 71% | [1]; at 11.0 µM 91% | [1]; at 33.0 µM 94% | [1]; at 100.0 µM 78% | [2]; at 11.0 µM 86% | [2]; at 33.0 µM 99% | [2]; at 100.0 µM 78% | [3]; at 3.7 µM 79% | [3]; at 11.0 µM 93% | [3]; at 33.0 µM 98% | [3]; [16] 96% | [3]; at 50.0 µM 90.7% | [3]; at 100.0 µM 85% | [4]; at 33.0 µM 97% | [4]; [16] 89% | [4]; at 50.0 µM 88% | [4]; at 100.0 µM 73% | [5]; at 33.0 µM 97% | [6]; [16] 94% | [6]; at 50.0 µM 91.3% | [7]; at 11.0 µM 72% | [7]; at 33.0 µM 98% | [7]; at 100.0 µM 76% | [8]; at 50.0 µM 88.8% | [9]; at 33.0 µM 99% | [9]; [16] 98% | [9]; at 50.0 µM 86.8% | [10]; at 11.0 µM 75% | [10]; at 33.0 µM 98% | [10]; at 100.0 µM 78% | [11]; at 33.0 µM 98% | [11]; at 100.0 µM 74% | [12]; at 11.0 µM 87% | [12]; at 33.0 µM 98% | [12]; at 100.0 µM 82% | [13]; [16] 92% | [13]; at 50.0 µM 87% | [14]; at 11.0 µM 89% | [14]; at 33.0 µM 99% | [14]; at 100.0 µM 75%
inactive: [1]; at 1.2 µM 13% | [2]; at 1.2 µM -27% | [2]; at 3.7 µM -13% | [3]; at 1.2 µM 41% | [3]; [15] 50% | [4]; at 1.2 µM -24% | [4]; at 3.7 µM -37% | [4]; [15] 12% | [4]; at 11.0 µM 68% | [5]; at 1.2 µM -77% | [5]; at 3.7 µM -66% | [5]; at 11.0 µM 43% | [5]; at 100.0 µM 61% | [6]; [15] 10% | [7]; at 1.2 µM -26% | [7]; at 3.7 µM 0% | [8]; [15] 10% | [8]; [16] -7% | [9]; at 1.2 µM -56% | [9]; at 3.7 µM -55% | [9]; [15] 15% | [9]; at 11.0 µM 66% | [9]; at 100.0 µM 69% | [10]; at 1.2 µM 7% | [10]; at 3.7 µM -10% | [11]; at 1.2 µM -39% | [11]; at 3.7 µM -34% | [11]; at 11.0 µM 34% | [12]; at 1.2 µM -3% | [12]; at 3.7 µM -11% | [13]; [15] 26% | [14]; at 1.2 µM -9% | [14]; at 3.7 µM -9%

CCC(C)C(=O)OCC(=O)c1ccc(-c2ccccc2)cc1 (stereo not drawn)
inactive: [1]; at 1.2 µM 1% | [1]; at 3.7 µM 3% | [1]; at 11.0 µM 8% | [1]; at 33.0 µM 10% | [1]; at 100.0 µM 9% | [2]; at 1.2 µM 0% | [2]; at 3.7 µM -1% | [2]; at 11.0 µM 1% | [2]; at 33.0 µM -4% | [2]; at 100.0 µM -35% | [3]; at 1.2 µM 0% | [3]; at 3.7 µM 0% | [3]; [15] 13% | [3]; at 11.0 µM 0% | [3]; at 33.0 µM 1% | [3]; [16] -8% | [3]; at 50.0 µM -8.9% | [3]; at 100.0 µM -2% | [4]; at 1.2 µM -3% | [4]; at 3.7 µM -2% | [4]; [15] -3% | [4]; at 11.0 µM -2% | [4]; at 33.0 µM -4% | [4]; [16] 0% | [4]; at 50.0 µM 2.3% | [4]; at 100.0 µM -6% | [5]; at 1.2 µM -1% | [5]; at 3.7 µM 1% | [5]; at 11.0 µM 5% | [5]; at 33.0 µM 5% | [5]; at 100.0 µM 4% | [6]; [15] 6% | [6]; [16] -1% | [6]; at 50.0 µM -3.05% | [7]; at 1.2 µM 3% | [7]; at 3.7 µM 3% | [7]; at 11.0 µM 1% | [7]; at 33.0 µM -6% | [7]; at 100.0 µM -7% | [8]; [15] -5% | [8]; [16] -8% | [8]; at 50.0 µM 2.3% | [9]; at 1.2 µM 25% | [9]; at 3.7 µM 35% | [9]; [15] 54% | [9]; at 11.0 µM 51% | [9]; at 33.0 µM 68% | [10]; at 1.2 µM -1% | [10]; at 3.7 µM -2% | [10]; at 11.0 µM -1% | [10]; at 33.0 µM -5% | [10]; at 100.0 µM -6% | [11]; at 1.2 µM 0% | [11]; at 3.7 µM 0% | [11]; at 11.0 µM -4% | [11]; at 33.0 µM -73% | [11]; at 100.0 µM -6%
active: [9]; [16] 74% | [9]; at 50.0 µM 87.2% | [9]; at 100.0 µM 75%

— PubChem BioAssay (NCI)
